# From PubChem BioAssay (NCI)
# This is part of a sample that, as a whole, favours compounds with a hit. Of some 83,000 tested, about 20% had one in any assay.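 Cells were grown in 96-well plates and exposed to the test compound at a single concentration for 48 hours; results are reported as percent growth, with values below 10 considered active.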 Values without a mark were called inactive. Activity calls are given as the source filed them.
# Test system: HL-60(TB) leukemia
# Experiment: NCI-60 one-dose screen, 48 h (100 = growth as untreated, 0 = no growth, -100 = all killed)
# Details: 10 µM unless noted
row,SMILES,growth
1,CCc1ccc(NC(=O)N[C@@H](Cc2cccc(F)c2)C(=O)N[C@@H]2C(=O)N3CCC[C@H]3C(=O)N3CCCC[C@H]3C(=O)N[C@@H](C)C(=O)N3C[C@H](C)C[C@H]3C(=O)O[C@H]2C)c(F)c1,8.27% (active)
2,CC1OC(O[C@@H]2[C@H](O)C(CO)OC(O[C@H]3COC(O[C@H]4CC[C@]5(C)[C@H]6CC[C@]78OC[C@@]9(CCC(C)(C)C[C@H]97)[C@H](O)C[C@@]8(C)[C@]6(C)CC[C@H]5C4(C)C)[C@@H](OC4OC(CO)[C@@H](O)[C@@H](O)[C@@H]4O)[C@@H]3O)[C@H]2OC2OC[C@@H](O)[C@@H](O)[C@@H]2O)[C@@H](O)[C@@H](O)[C@H]1O (stereo not given in full),-61.4% (active)
3,O=C(CCCCCC/C=C\c1csc(Br)n1)NO,78.5%
4,Cc1csc(/N=C(N)/N=C(\N)c2cccs2)n1,111%
5,CCN(CC)CCN1C(=O)c2c(c3c4cccnc4[nH]c3c3ccc4ccccc4c23)C1=O,56.2%
6,C#Cc1nc(C2=C(C)C(=N\O)/C(=N/O)C2)cs1,81.7%
7,COc1cc(/C=C/C(=O)c2cc(OC)c(OC)c(OC)c2)ccc1OCc1ccc(F)cc1,9.93% (active)
8,Cc1cc2nc(C(Cl)Cl)nc(-c3ccc(S(=O)(=O)N(C)C)cc3)n2n1,0.868% (active)
9,COc1cc(C(=O)c2cc(C(C)=O)c3cccc(C)n23)cc(OC)c1OC,10.7%
10,CS(=O)(=O)c1nccc(-c2c(-c3cccc(OCc4ccc(Cl)c(C(F)(F)F)c4)c3)nc3sccn23)n1,12.5%
11,NCCNC(=O)c1cccc(COc2ccccc2NC(=O)c2cc(Br)c(Br)[nH]2)c1,69.5%
12,Clc1nc2ccccc2nc1-c1nnc(C2CCCCC2)o1,66.6%
13,O=C(Nc1ccccc1)Nc1nc2ccc([N+](=O)[O-])cc2[nH]1,70.2%
14,O=C(NNc1nc2cc(F)c(F)cc2n2c(CN3CC4CNCC4C3)ccc12)c1cnccn1 (stereo not given),-1.93% (active)
15,CCCCSC1=C(Cl)CN(c2ccc(Cl)cc2)C1=O,85.4%
16,CC1=C(C)C(=O)C(Nc2ccccc2)=C(Cl)C1=O,45.6%
17,CNC(=O)c1cc(Oc2ccc3nc(NC(=O)c4ccc(CN5CCN(C)CC5)c(C(F)(F)F)c4)sc3c2)ccn1,11.3%
18,O=C1[C@@H]2Cc3c([nH]c4ccccc34)[C@H](c3c(Cl)cccc3Cl)N2C(=O)CN1C1CCN(Cc2c(F)cccc2F)CC1,109%
19,CCCC(=O)NC(c1cccnc1)c1cc(C(C)(C)C)c2cccnc2c1O (stereo not given),-13.7% (active)
20,Cc1cc(Cl)cc(NS(=O)(=O)c2ccc(-c3cnc(C4CC4)o3)cc2)c1,-4.23% (active)

row,SMILES,growth
1,NC(=O)C(=Cc1ccc(Cl)cc1)C(N)=O,26.6%
2,C=C1C(=O)O[C@@H]2C[C@@H](C)CCC(=O)[C@](C)(OC(C)=O)C[C@H](OC(=O)/C(C)=C\C)[C@@H]12,26.4%
3,NC(N)=Nc1ccc(Oc2cccc(NC(N)=Nc3ccc(Br)c(C(F)(F)F)c3)c2)cc1,17.6%
4,CC(C)(C)c1ccc(-c2nnc(-c3nc4ccccc4nc3Cl)o2)cc1,13.6%
5,C#CCOc1ccccc1/C=N/Nc1nc(-c2ccc(Cl)cc2)cs1,90.8%
6,NS(=O)(=O)c1ccc(Nc2nc(N/N=C/c3ccc([N+](=O)[O-])cc3)nc(Nc3ccccc3)n2)cc1,35%
7,C#CCOc1ccccc1C(OC(=O)c1ccccc1)C(=O)NC(C)(C)C(C)(C)C (stereo not given),95.1%
8,COC(=O)[C@@H](Cc1c[nH]c2ccccc12)NC(=O)CCCCOc1cc(O)c2c(=O)cc(-c3ccccc3)oc2c1,84.1%
9,N#Cc1c(-c2cccs2)cc(-c2cnccn2)nc1SCC(=O)N/N=C/c1ccncc1,118%
10,CC(C)(C)Nc1nc2c(OCCc3ccccc3)cccn2c1-c1cccc(F)c1,-30.2% (active)
11,Cn1cc(-c2nc(N)nnc2-c2c[nH]c3ccc(Br)cc23)c2cc(Br)ccc21,3.35% (active)
12,Cc1ccc(C(=O)NN2C(=O)/C(=C/C=C/c3ccco3)SC2=S)cc1,30.4%
13,CC(C)NC(=O)c1cc(-c2ccc(NC(=O)Nc3ccc(N4CCOCC4)c(C(F)(F)F)c3)cc2)nc2cccnc12,12.6%
14,COc1cc(OC)c(/C=C/S(=O)(=O)Cc2ccc(OC)c(NC(=O)CCC(=O)NO)c2)c(OC)c1,-10.8% (active)
15,Cc1[nH]c(C(=O)Nc2ccc(S(=O)(=O)N3CCCCC3)cc2OCCOCCOCCOCCOCCOCCOCCOCCOCCOc2cc(S(=O)(=O)N3CCCCC3)ccc2NC(=O)c2[nH]c(C)c3c2CCCCC3=O)c2c1C(=O)CCCC2,10.7%
16,C=CCn1c(SCC(=O)Nc2cccc(C(=O)/C=C/c3ccc(Cl)cc3)c2)nc2ccccc2c1=O,103%
17,C#C[C@]1(O)CC[C@H]2[C@@H]3CC=C4c5sc(Nc6ncccc6C)nc5CC[C@]4(C)[C@H]3CC[C@@]21C,-29.6% (active)
18,CCOc1ccccc1NC1=C(Cl)C(=O)c2nc(C)ccc2C1=O,-36.8% (active)
19,CC(Nc1c(C#N)cnc2ccc(-c3cncc(-c4n[nH]c(=O)o4)c3)cc12)c1ccccc1 (stereo not given),14.9%
20,COC(=O)c1cccc(NC2=C(Cl)C(=O)c3nc(C)ccc3C2=O)c1,24.3%
